Values joined by “and” are separate entries in the source; they are usually repeats but may differ in a detail not shown here. Equal values may be shown once. In all, about 300,000 compounds went through this assay and about 5,400 (1.8%) were called active. Not shown: some 28% with an inconclusive outcome. Calls follow the shape of the full dose curve; tested in HEK293 cells. The entries come from a sample that favours actives as a whole. A call without a number means that no potency is given here.
Potency is read from the fitted curve at half-maximal effect.

The assay can be described thus: qHTS for inhibitors of binding or entry into cells for Marburg Virus. Conditions: Marburg virus pseudotyped entry inhibition, cell reporter; series mostly up to 37.8 µM. (Quantitative high-throughput screening tests each substance at several concentrations.)
Take `Oc1ccc2ccccc2c1C=Nc1ccccc1`: the Potency entry was “inactive”.

In the case of `COc1ccc(CNC(=O)COC(=O)C2=Cc3ccccc3OC2)cc1`, the Potency result is “inactive”.

`Clc1ccc(Nc2ncnc3c2nnn3Cc2ccccc2)cc1`: the Potency entry was “inactive”.

On to `FC(F)(F)Oc1ccc(NC(=S)NCc2ccccc2)cc1`, for which the Potency is 11.2 µM (active).

On to `CCOC(=O)c1ccc(NC(=O)CNC(=O)c2ccco2)cc1`, for which the Potency entry was “inactive”.

For `CNCC[C@H](Oc1ccc(C(F)(F)F)cc1)c1ccccc1`, the Potency is 10.3 µM (active) and 7.08 µM (active).

On to `CCOc1ccc(CN2CCN(Cc3ccc4cc(F)ccc4n3)CC2CCO)cc1` (configuration not stated), for which the Potency was 10 µM (active).

Turning to `CC(NC(=O)Cn1cc(C(F)(F)F)cc(Cl)c1=O)c1ccccc1` (configuration not stated), the Potency result is “inactive”.

In the case of `CCCCc1nc2cc(C(=O)NCCc3cnn(C)c3)ccc2o1`, the Potency result is “inactive”.

Take `COCCNCCOCCOc1cccc(OC)c1`: the Potency result was “inactive”.

`Cc1cccc(NC(=O)C2CCN(S(=O)(=O)c3c(C)noc3/C=C/c3ccco3)CC2)c1`: the Potency entry was “inactive”.

As for `CCOc1cc(/C=N/NC(=O)OC)ccc1OCCSc1ccc(Cl)cc1`, the Potency result is “inactive”.

In the case of `O=[N+]([O-])c1ccc(S(=O)(=O)Nc2cccc(-c3ccc(N4CCCC4)nn3)c2)cc1`, the Potency result was “inactive”.

`COc1cc(/C=N\Nc2nc(-c3cccs3)c(NC(C)=O)s2)ccc1O`: the Potency entry was “inactive”.

Consider `O=C(COc1ccccc1F)NNC(=O)c1ccc(N2CCCCC2)c([N+](=O)[O-])c1`, for which the Potency result was “inactive”.

Consider `Nc1ccc2c(c1)C(=Cc1cccnc1)c1ccccc1-2`, for which the Potency entry was “inactive”.

With `CSCCC(NC(=O)COc1ccccc1)C(=O)N(C)CC(=O)Nc1ccc(C)cc1` (configuration not stated), the Potency entry was “inactive”.

On to `CCOc1ccc2[nH]c(=O)c(CN(Cc3nnnn3Cc3ccccc3)CC3CCCO3)cc2c1` (configuration not stated), for which the Potency entry was “inactive”.

For `Cc1c(C)c2c(c(C)c1O)CC[C@@](C)(CN1CCN(c3cc(N4CCCC4)nc(N4CCCC4)n3)CC1)O2`, the Potency is 10 µM (active).

For `O=[N+]([O-])c1ccc2oc(-c3cccc(O)c3)nc2c1`, the Potency entry is “inactive”.

As for `Clc1ccc2c(c1)C1=C(C(c3ccncc3)O2)C(c2ccc(Br)cc2)n2ncnc2N1` (configuration not stated), the Potency is 11.6 µM (active).

Take `CCCCN1C2CCC1CC(OC(c1ccc(F)cc1)c1ccc(F)cc1)C2` (configuration not stated): the Potency was 3.55 µM (active).

For `O=C(CSc1ncnc2c1nnn2Cc1ccc(F)cc1)NC1CCCC1`, the Potency result was “inactive”.

Take `COc1ccc(CCNC(=O)c2c(C)nn(-c3ccccc3)c2Cl)cc1`: the Potency result was “inactive”.

As for `O=S(=O)(Nc1ccc2nc(N3CCOCC3)sc2c1)c1ccccc1`, the Potency entry was “inactive”.

As for `CC(=O)c1ccc(S(=O)(=O)N(C)CCCC(=O)N(C)Cc2ccccc2F)cc1`, the Potency entry was “inactive”.

For the molecule `CC(=O)OC[C@H]1O[C@H](C/C=N/OC[C@@H](O)COCc2ccco2)C=C[C@@H]1OC(C)=O`, the Potency result is “inactive”.

The record behind these values is PubChem BioAssay AID540276 (National Center for Advancing Translational Sciences (NCATS), 2011).
